Bioassay records as filed in PubChem.
TROY signal inh = blocks TROY-dependent signaling in reporter cells; Q293 LMP1-TROYcd NF-kB luciferase reporter, 4 h; inhibition, % at 10 µM; hit rate 0.98% among 360,000; AID 1347056;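 active = compounds whose plate-normalised and pattern-corrected inhibition of the luciferase reporter signal at the single screening dose is 50% or more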
HIF-2a block = blocks HIF-2a reporter activity; 786-0 RCC cells HIF-2a reporter, luciferase luminescence, overnight; inhibition, % at 18.8 µM; hit rate 0.72% among 360,000;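 active = inhibition of the luminescence signal of 40% or more relative to plate controls, in a single-dose primary screen at 18.75 µM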
CF NFkB block = inhibitors of cystic fibrosis induced NF-kB. KKLEB NF-kB-GFP reporter, PAF-induced, GFP fluorescence overnight. inhibition, % at 5 µM. hit rate 0.86% among 360,000. AID 588850;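 active = at least 50% inhibition at 5 µM, scaled per plate between neutral and stimulator controls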;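 note: PAF is a Pseudomonas aeruginosa culture filtrate used as stimulus; plate controls were PAF-stimulated DMSO wells for no effect and unstimulated DMSO wells for full effect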
TWEAK Fn14 block = inhibitors of TWEAK-Fn14 interaction signaling | hit rate 2% among 360,000 | AID 1159606 | inhibition, % at 10 µM | TWEAK-stimulated Fn14 reporter cells, luciferase luminescence, 8 h; in the data active = inhibition above about 50%
Peg3 prom inh = Peg3 promoter activity inhibition. inhibition, % at 20 µM. AID 588405. hit rate 1.7% among 360,000. HeLa PEG-Prom luciferase reporter, luminescence, overnight;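 active = inhibition of at least 50% at 20 µM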
KKLEB cytotox = CF airway cell cytotoxicity counter-screen | KKLEB CF airway cells viability, ATPlite luminescence, overnight; stronger effect = lower value; cells stimulated with P. aeruginosa culture filtrate | hit rate 0.36% among 360,000 | activity change (cytotoxicity), % at 5 µM;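 active = corrected activity change at or below -50% at 5 µM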
Mdm2-MdmX confirm = confirmation of inhibitors of human Mdm2/MdmX interaction, set 2 | shares compounds with HIF-2a block | SaOS-2 split-luciferase Mdm2/MdmX complementation, luminescence | inhibition, % at 8 µM | hit rate 99% among 740 | AID 504601;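 active = mean inhibition of the luminescence signal across two replicates at or above 26 percent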
Target sequence (O15151 whole entry, looked up): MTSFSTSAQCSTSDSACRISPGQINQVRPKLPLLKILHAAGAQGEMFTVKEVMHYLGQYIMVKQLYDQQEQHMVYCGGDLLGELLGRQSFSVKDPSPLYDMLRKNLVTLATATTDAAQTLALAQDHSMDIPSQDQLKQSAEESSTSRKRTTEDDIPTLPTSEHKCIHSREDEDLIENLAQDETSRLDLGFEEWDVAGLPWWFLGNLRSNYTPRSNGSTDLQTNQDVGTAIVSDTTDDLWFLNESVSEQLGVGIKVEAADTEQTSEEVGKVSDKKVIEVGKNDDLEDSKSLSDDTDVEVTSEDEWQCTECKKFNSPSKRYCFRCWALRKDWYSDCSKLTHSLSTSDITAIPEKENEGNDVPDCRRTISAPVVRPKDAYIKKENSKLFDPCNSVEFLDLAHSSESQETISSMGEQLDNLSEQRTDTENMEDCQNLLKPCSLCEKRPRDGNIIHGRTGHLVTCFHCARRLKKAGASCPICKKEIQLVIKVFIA
Target sequence (Q00987 whole entry, looked up): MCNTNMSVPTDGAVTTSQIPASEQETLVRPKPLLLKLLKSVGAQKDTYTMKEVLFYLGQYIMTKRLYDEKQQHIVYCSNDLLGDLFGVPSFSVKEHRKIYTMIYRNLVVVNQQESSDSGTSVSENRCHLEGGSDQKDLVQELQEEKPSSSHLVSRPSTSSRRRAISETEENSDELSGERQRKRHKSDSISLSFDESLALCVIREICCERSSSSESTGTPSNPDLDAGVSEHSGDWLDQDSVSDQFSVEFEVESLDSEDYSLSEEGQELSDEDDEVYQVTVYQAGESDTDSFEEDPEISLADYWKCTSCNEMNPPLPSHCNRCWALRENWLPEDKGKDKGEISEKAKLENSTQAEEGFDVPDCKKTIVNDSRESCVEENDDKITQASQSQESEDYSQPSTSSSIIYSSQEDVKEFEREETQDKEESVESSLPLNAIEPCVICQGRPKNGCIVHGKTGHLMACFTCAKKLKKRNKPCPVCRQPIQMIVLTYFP
HIF-2a conf = HIF-2a inhibition, single concentration confirmation; shares compounds with HIF-2a block; 786-0 RCC cells, HIF-2a luciferase reporter luminescence, overnight; inhibition, % at 18.8 µM; hit rate 56% among 1,800; AID 651580;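 active = mean inhibition across four replicates of at least 40 percent at the single tested concentration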
HIF-1a cs = counter-screen for HIF-2a inhibitors: HIF-1a inhibition in MiaPaCa-2 cells; AID 651589; inhibition, % at 18.8 µM; shares compounds with HIF-2a block; hit rate 72% among 1,800; MiaPaCa-2 HIF-1a luciferase reporter, desferoxamine, overnight;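 active = mean inhibition of the reporter signal across four replicates at the single tested dose of 50% or more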
* = called active by the depositor; / = no result given. In the library only some 4% were active in any assay of this set; here they are far more common.

SMILES	TROY signal inh	HIF-2a block	CF NFkB block	TWEAK Fn14 block	Peg3 prom inh	KKLEB cytotox	HIF-2a conf	HIF-1a cs	others
O=C1OCCC1Sc1nc2cc(Cl)ccc2n1Cc1ccccc1 (configuration not stated)	-0.1	50.8*	8.6	-12.7	9.7	-4.2	3.6	7.9
CCC(C)(C)NC(=O)C(c1ccc(OC)cc1)N(Cc1ccc(OC)cc1)C(=O)CCC(=O)Nc1cc(C)on1 (configuration not stated)	-14.4	14.7	0.8	32.4	14.5	10.8	/	/
COc1ccc(-n2c(O)c(/C=N/NS(=O)(=O)c3ccc(C)cc3)c3ccccc3c2=O)cc1OC	19.6	11.9	-25.4	5.9	2.5	-4.2	/	/
CCCC(=O)NC(=S)Nc1ccc(S(=O)(=O)N2CCc3ccccc32)cc1	1.6	35.5	4.0	-11.2	29.9	-18.0	/	/
O=S(=O)(c1ccc(S(=O)(=O)N2CCCC2)cc1)N1CCCCCC1	-13.1	8.8	-3.0	-7.0	5.2	3.0	/	/
Cc1ccnc(NC(=O)c2cccs2)c1	-42.4	-173.5	0.6	-5.5	-195.6	-0.8	/	/
Cc1cc(=O)oc2cc(OCC(=O)c3ccccc3)ccc12	-7.1	-63.4	-13.8	-17.3	-53.0	14.8	/	/
CCN(CC(=O)Nc1ccc(NC(C)=O)cc1)C(=O)/C=C/c1ccc(S(=O)(=O)N2CCCCCC2)cc1	-7.4	42.4*	15.8	-2.5	43.7	-15.9	16.0	28.0
O=C(O)c1cc(N/N=C/c2ccc3c(c2)OCCO3)ccc1Cl	10.5	61.6*	32.8	-12.6	-24.5	9.8	79.9*	-53.2
COc1ccc(-c2ccc(OC)c([C@H]3[C@H]4C=CC[C@@H](C)[C@@H]4C(=O)N3Cc3ccccc3)c2)cc1OC	5.7	18.2	35.4	21.3	5.9	-16.9	/	/
CCn1ncc(CN2CCC(C(=O)Nc3cccc(-c4cccc(F)c4)c3)CC2)c1C	-8.1	9.2	-7.2	4.1	40.8	-6.3	/	/
COc1cc(NC(=O)CN2C(=O)CN(C)C2=O)c(C)cc1[N+](=O)[O-]	-2.9	6.1	-8.2	-11.8	9.6	-5.4	/	/
CCOCCCNC(=O)/C(C#N)=C/c1ccc(Cl)c([N+](=O)[O-])c1	-3.0	92.1*	-1.7	10.8	105.0*	8.2	21.8	101.7*
CCCCCCCCCn1c2c(c(=N)c3c1CCC3)CCC2	51.5*	20.9	55.4*	45.6	65.6*	-62.0*	/	/	Mdm2-MdmX confirm=101.5*
O=C(COC(=O)CCC(=O)c1ccccc1)NNC(=O)c1ccc(Cl)cc1	4.6	8.6	-10.1	10.4	-3.9	-11.1	/	/
C/C(=C\c1ccccc1F)C(=O)c1c(C)cc(C)[nH]c1=O	-2.7	16.5	-6.8	30.8	2.7	8.6	/	/
COCCN(Cc1ccco1)C(=O)Cn1ncc2c(=O)oc3ccccc3c21	18.8	45.2*	-11.8	1.5	6.6	6.8	-4.5	17.6
C#CCN(C[C@@H]1[C@@H](OC(=O)NCCCCCC)[C@@H](OC(=O)NCCCCCC)Cn2c(=O)ccc(=O)n21)S(=O)(=O)c1ccc(C)cc1	88.0*	95.1*	87.1*	106.5*	97.5*	-88.7*	90.6*	106.9*
O=C(Nc1cccc(C(=O)O)c1)Nc1ccccc1Cl	-51.5	40.1*	2.3	-12.9	-8.8	-5.6	31.8	-65.2
C#CCn1c(S(=O)(=O)Cc2ccc(C)cc2)nc(-c2ccccc2)c1-c1ccccc1	-0.9	-17.4	-16.2	-52.4	32.9	15.6	/	/	Mdm2-MdmX confirm=100.2*
O=[N+]([O-])c1c(Nc2cccc(O)c2)cc(Cl)c2nonc12	88.2*	89.7*	91.3*	64.3*	102.8*	-91.6*	95.3*	105.1*	Mdm2-MdmX confirm=103.7*
O=S(=O)(N=C1C=CC(=NS(=O)(=O)c2ccccc2)c2ccccc21)c1ccccc1	38.2	20.1	24.7	21.5	17.1	-8.5	/	/
COC(=O)C1(C)NC(c2ccccc2C)C2C(=O)N(c3ccc(F)cc3)C(=O)C21 (configuration not stated)	11.8	19.0	-9.6	14.6	11.9	-6.2	/	/
O=C(O)c1ccc(NC2=C(Cl)C(=O)c3ccccc3C2=O)cc1	41.6	93.9*	92.4*	43.5	108.8*	-88.9*	/	/	Mdm2-MdmX confirm=101.3*
CC1(C)C(=O)Nc2ccccc2N1C(=O)Cn1ncc(Cl)c(Cl)c1=O	-23.3	5.1	7.2	17.1	40.4	5.9	/	/	Mdm2-MdmX confirm=57.8*
SMILES	TROY signal inh	HIF-2a block	CF NFkB block	TWEAK Fn14 block	Peg3 prom inh	KKLEB cytotox	HIF-2a conf	HIF-1a cs	others
CC(=O)Nc1ccc(S(=O)(=O)NC(C)C(=O)NCC(c2ccco2)N2CCCCC2)cc1 (configuration not stated)	21.3	13.8	-10.4	-1.8	4.4	6.0	/	/
CCOc1ccccc1NC1=C(Cl)C(=O)N(c2ccccc2)C1=O	-5.1	9.6	9.2	3.8	6.2	13.2	/	/
O=S(=O)(c1ccc(Br)cc1)N1CCCN(Cc2ccccc2F)CC1	11.9	6.2	-2.2	-11.7	18.2	2.3	/	/
O=C(O)c1c2c(nc3ccccc13)/C(=C/c1ccccc1[N+](=O)[O-])CCC2	9.3	13.2	-12.5	17.8	1.7	3.8	/	/
CC(=O)Nc1cccc(C(=O)OCC(=O)Nc2ccc(Cl)cn2)c1	-25.6	-75.1	-22.5	0.7	-79.8	5.7	/	/
CCc1ccc(-c2nnn(CCC(=O)OC)n2)cc1	30.0	87.2*	2.0	21.6	-27.5	-4.8	93.6*	69.7*
O=C(O)/C=C/C(=O)c1ccc2c(c1)CCc1ccccc1-2	-27.4	49.6*	64.1*	22.5	99.7*	3.3	57.1*	102.7*
O=C(CSc1nc(-c2ccccc2)c(-c2ccccc2)o1)N1CCOCC1	-19.3	8.6	5.9	-12.8	13.8	-16.9	/	/
CCC(C)Sc1ccc(-c2nc3cc(C)ccn3c2NC2CCCCC2)cc1 (configuration not stated)	-26.1	-231.6	38.8	-23.3	-137.0	-35.1	/	/
COc1cc2c(cc1OC)C(c1cc(Br)ccc1F)N(C(=O)CCl)CC2 (configuration not stated)	-13.1	89.7*	105.3*	28.9	101.8*	-68.4*	97.3*	103.2*	Mdm2-MdmX confirm=103.2*
Cc1cccc2c1cnn2C(=O)Nc1cc(F)ccc1F	3.2	-260.0	-5.7	12.9	-378.9	-4.4	/	/
C=CCn1c(C)cc(C(=O)Cn2ncc(Cl)c(Cl)c2=O)c1C	-22.6	94.0*	88.5*	48.2	101.0*	-54.1*	2.6	105.3*
Nc1nc2cc(S(=O)(=O)NC3=NCCCCC3)ccc2s1	-3.3	40.6*	-11.1	-11.5	9.4	-4.5	-7.2	-8.2
C=CCN1C(=O)N/C(=C/c2ccc(C)o2)C1=O	-10.4	40.2*	-9.3	0.5	-15.3	0.8	-33.5	-13.5
